From the OligoGym collection come the findings set out here.
Note: reference of the scale not given here.

The first test concerns the target KRI1. Briefly: pooled miR-30 sensor sort-seq; sequence = guide strand. Conditions: shRNA.
In the case of TACAGGGGCTTCCTCTTCCTGT, the sensor-assay potency score (higher = more potent) was -0.817. Still for that read-out and setting: the same measure for TACTTTCCGCAGCTTCTCCAGC: -0.735; for TTCTTTAGGGAGCACCACCGGT: -1.34. TTCTTCAACAAGGAGAGCGTTT had a sensor-assay potency score (higher = more potent) of -0.767.

TTGAGCTCTTCCTGCTTCTTTG: the sensor-assay potency score (higher = more potent) is -1.32. TAACCTTCCTCTCGTAGTCCTT registered a sensor-assay potency score (higher = more potent) of -0.514. The same measure, in the same setting: the result for TTACTTTCCGCAGCTTCTCCAG reads -1.11; that for TTTGTTGAGGATGTAATCCCGC, -0.152.

A further test concerns the target KRT2. The description is as above. Particulars: shRNA.
With TTTCAGAAACTCAATTTCCTGG, the sensor-assay potency score (higher = more potent) is -0.272. The same measure, in the same setting: the result for TAAACCTCCAACACCACCAGGG reads 0.275; that for TATCTTGATCTCTTTCAGGCTG, 0.155. As for TTGATCTCCGGCTTCCACCAGA, the sensor-assay potency score (higher = more potent) is -0.146. Same read-out and setting: the same measure for TTCACATTCTGGATCTCTGGGT: 0.038; for TTGGACTGCAACTCCACCTTTA: -0.149.

TTGCACATTCTTACACTGCTTC yielded a sensor-assay potency score (higher = more potent) of 0.204. For TTCTGCAGTGAGCCCATCCAGA, the sensor-assay potency score (higher = more potent) was -1.13.

For TTTGATGAAATGGTGCTGCTTG, the sensor-assay potency score (higher = more potent) stood at 0.566. Turning to TTTTGATCTGCTCACGCTCTTG, the sensor-assay potency score (higher = more potent) was -1.42. The sequence TTGGTGTCAGTGACACTCTGAT registered a sensor-assay potency score (higher = more potent) of -0.228. TACACTGCTTCTTCACATGTGC registered a sensor-assay potency score (higher = more potent) of 0.0185.

In a further test the target is KRT33B. Described as above. Conditions: shRNA.
Take TTTTCACATGCATTGGTGGTGG: the sensor-assay potency score (higher = more potent) turned out to be 0.0181.

With TTGTCGATCTGCACCACCAGCC, the sensor-assay potency score (higher = more potent) is -0.512. TTTTCCAGAGAGTATCGCAGGT yielded a sensor-assay potency score (higher = more potent) of 0.0207. As for TTCTCAGACTTGCTGCACAGGA, the sensor-assay potency score (higher = more potent) was -1.16. Still for that read-out and setting: the same measure for ATACTGATTCCTGGTCTCGTTC: -1.38; for TAGGACTGCAGCTGCTCCGAGC: -1.39. TTCTGAAGTCATCTGCAGCCAG gave a sensor-assay potency score (higher = more potent) of -0.402. In turn, TTGGTTCTGAAGTCATCTGCAG returned a sensor-assay potency score (higher = more potent) of 0.243.

In the case of TCCGTCTGGTACTTGGTTCTGA, the sensor-assay potency score (higher = more potent) was -0.6. TCGATCTGCACCACCAGCCTGG displayed a sensor-assay potency score (higher = more potent) of -0.584. On the same count and under the same terms, the result for TGGTTCTGAAGTCATCTGCAGC reads -1.53.

The sequence TTTCCAGAGAGTATCGCAGGTT came in with a sensor-assay potency score (higher = more potent) of 0.0223.

ATTGTCGATCTGCACCACCAGC gave a sensor-assay potency score (higher = more potent) of -1.36. TTGTCAGAGAGGCAGAACTGGC returned a sensor-assay potency score (higher = more potent) of -1.76.

Another test has as its target KRT75. Described as above. Particulars: shRNA.
In turn, TTAATTTCATCTTCGTACCTGA displayed a sensor-assay potency score (higher = more potent) of 0.609. On the same count and under the same terms, the same measure for TTCACATGTGTAACAGACGGGT: -0.549; for TTGACTCCAAACCTGTTGCTGG: -0.175; for TTGCAAGCTGGAACACTGCTTC: 0.132. As to TTCATCTTCGTACCTGACTTTG, the sensor-assay potency score (higher = more potent) is -1. The same measure, in the same setting: the same measure for ATAGGCAGCATCTACGTCCTTT: -0.0293.
